# A number with no mark means an inactive call. No rule for the calls is given here.
# Assay: PubChem AID 1788
# Conditions: MDS Pharma lead profiling panel, radioligand binding; GABAA central (rat), Flunitrazepam site; at 10 µM; active compounds read high
smiles,measurement,value
CCOC(=O)N1CCC(NCCNC(=O)c2ccccc2C)CC1,inhibition,-12%

# — PubChem BioAssay AID1788 (Vanderbilt High Throughput Screening Facility, 2009)
